Bioassay records as filed in PubChem BioAssay.
FMDV inh: blocks foot and mouth disease virus; FMDV antiviral cell-based qHTS; 410,000 tested, 1.2% active; AID 1159524; Potency, µM (highest dose often 57.9 µM), most hits filed as inhibitors; calls by dose curve; tested in HEK293T cells; further: read-out not given here; nearly all actives have a fitted effect of over 45% in size
Vaccinia Venus: inhibitors of vaccinia virus (Venus reporter); Vaccinia virus Venus reporter expression, fluorescence; Potency, µM (titrated, usually from 36.5 µM), most hits filed as inhibitors; 330,000 tested, 0.46% active; AID 720580; calls by dose curve; tested in A549 cells; further: nearly all actives have a fitted effect of over 30% in size
LASV entry inh: blocks Lassa virus binding to or entry into cells. Lassa virus pseudotype entry inhibition, cell reporter. Potency, µM (titrated, usually from 37.9 µM), most hits filed as inhibitors. 300,000 tested, 1.2% active; calls by dose curve; tested in HEK293 cells; further: nearly all actives have a fitted effect of over 50% in size
Vaccinia mCherry: vaccinia inhibition (mCherry reporter); Potency, µM (doses to about 36.5 µM), actives largely listed as inhibitors; 310,000 tested, 0.63% active; Vaccinia virus mCherry reporter infection, fluorescence; calls by dose curve; tested in A549 cells; further: nearly all actives have a fitted effect of over 35% in size
HCMV antiviral: human cytomegalovirus inhibition; AID 1259415; activity change, negative = inhibition, % at 57.5 µM; HFF cells, HCMV-luciferase reporter, 72 h; hits give low values; 410,000 tested, 4.5% active; in the data active means activity change below about -60%; inconclusive means no clear call, values can overlap the other calls; inactive means above about -39%
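Human foreskin fibroblasts infected with luciferase-reporter HCMV at MOI 1 PFU/cell, compounds at two doses. Luciferase measured 72 h post infection; normalized to buffer-only basal and Salinomycin (10uM) controls.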
MARV entry inh: blocks Marburg virus binding to or entry into cells; Marburg virus pseudotyped entry inhibition, cell reporter; Potency, µM (doses to about 37.8 µM), usual class: inhibitors; 300,000 tested, 1.8% active; calls by dose curve; tested in HEK293 cells
Numbers stand for hits; n = inactive; u = inconclusive; x = not tested or not shown. Compounds with a hit are over-represented: about 6.5% of the library has one in this group of screens.

SMILES	FMDV inh	Vaccinia Venus	LASV entry inh	Vaccinia mCherry	HCMV antiviral	MARV entry inh
CC(=O)N1[C@H](C)C=C[C@]1(Cc1ccccc1)C(=O)NCCc1c[nH]c2ccccc12	n	n	x	n	x	x
Oc1cccc(C(Nc2nccs2)c2ccc3cccnc3c2O)c1 (stereo not given)	n	u	u	16µM	-93	u
CC(C)CC(=O)Nc1nc(-c2ccc(S(=O)(=O)N3CCOCC3)cc2)cs1	22.4µM	n	u	n	n	n
CCSc1ncnc2nc[nH]c12	x	n	x	n	x	x
Cc1ccc(NC(=O)CSc2nncn2C)c(C)c1	n	n	n	n	-105	n
CC(=O)N1c2ccc(S(=O)(=O)NCC3CCC(C(=O)NCCC(C)C)CC3)cc2CC1C (stereo not given)	n	n	n	n	n	x
COc1ccc(Cn2nnnc2C(c2ccccc2)N2CCN(c3ccccc3)CC2)cc1 (stereo not given)	x	n	x	n	x	x
Cn1c(N)c(C(=O)CSc2nc3ccccc3c(=O)n2CCCN2CCOCC2)c(=O)n(C)c1=O	n	x	x	x	n	x
COc1ccc(N/C=C/C(=O)c2cc(OC)c(OC)c(OC)c2)cc1	n	u	n	u	-80	u
COC(=O)c1c(NC(=O)c2cc(=O)c3cc(C)cc(C)c3o2)sc2c1CCC2	n	n	n	n	n	n
CCOc1ccc(OCC)c(NC(=O)Cn2nc(CC)n3c(cc4sccc43)c2=O)c1	n	n	x	n	n	n
Fc1ccc(NC(=S)NNc2ncc(C(F)(F)F)cc2Cl)c(F)c1	n	n	u	n	-99	u
Cc1ccc(-c2csc(NC(=O)C3CCN(S(=O)(=O)c4cccs4)CC3)n2)cc1	u	n	u	u	-79	u
Clc1ccccc1/C=N/NC1=Nc2cccc3cccc1c23	n	n	u	n	n	u
CCOC(=O)c1sc(NC(=O)CCN2CCN(C)CC2)c(C(=O)OCC)c1C	n	n	11µM	n	u	n
Cc1cc2oc(=O)c3c(c2cc1OC(=O)c1ccco1)CCCC3	n	n	n	x	n	u
CN1C(=S)N(c2cccnc2)C(=O)/C1=C\c1ccc(N(C)C)cc1	u	n	n	u	-64	u
CC(C)NC(=O)N(C)C[C@H]1Oc2c(NC(=O)Cc3ccccc3)cccc2C(=O)N([C@H](C)CO)C[C@@H]1C	n	n	x	n	n	x
O=C(NCc1ccc2c(c1)OCO2)c1ccc2c(c1)N(Cc1cccc(Cl)c1)C(=O)c1ccccc1S2=O (stereo not given)	n	n	n	n	n	x
NC(=O)c1ccsc1NC(=O)COC(=O)/C=C/c1ccccc1[N+](=O)[O-]	32µM	n	n	n	n	u
Cc1nnc(SCc2cccc([N+](=O)[O-])c2)[nH]c1=O	n	n	n	n	-81	n
COC(=O)[C@@H]1[C@@H](CO)[C@@H]2Cn3c(cccc3=O)[C@H]1N2S(=O)(=O)c1cccc(C)c1	x	x	x	x	n	x
CCOc1ccc(CCNC(=O)COC(=O)c2c(C)nn(-c3ccccc3)c2C)cc1OCC	n	n	n	n	-98.6	n
CCOc1ccccc1NC(=O)CSc1nc2cc(O)ccc2c(=O)n1-c1ccc(OC)c(OC)c1	u	x	x	x	-72	x
NC(N)=Nc1cc2ccccc2c2ccccc12	x	x	x	x	-83	x
SMILES	FMDV inh	Vaccinia Venus	LASV entry inh	Vaccinia mCherry	HCMV antiviral	MARV entry inh
CC(C)OC(=O)CCCCCN1C(=O)CSC1=S	n	n	n	n	n	n
Nc1nc(SCC(=O)Nc2cccc(F)c2)n[nH]1	n	x	x	x	-100.3	x
COc1ccc(S[C@@H](CCN2CC[C@H](C)CCC2=O)c2ccccc2)cc1	n	n	x	n	n	x
COc1cccc(CN2CCCC(c3nc(-c4ccncc4)ncc3-c3ccccc3C)C2)c1O (stereo not given)	n	n	x	n	x	x
Cc1cc(Nc2cccc([N+](=O)[O-])c2)n2c(nc3ccccc32)c1C#N	u	u	6.3µM	u	-100	3.2µM
C=CCn1c(C)cc(C(=O)COC(=O)c2ccc(N)c([N+](=O)[O-])c2)c1C	n	u	u	n	n	u
Cc1nn(-c2ccccc2)c(C)c1/C=N/n1c(-c2ccc(Cl)cc2)n[nH]c1=S	u	n	u	n	u	n
COc1cc(/C=C(\C#N)c2nc3ccccc3[nH]2)ccc1OCc1cccc(C(F)(F)F)c1	n	u	u	n	-87	u
CCN1C(=O)NC(c2cccc(C(F)(F)F)c2)C(C(=O)OC)=C1C (stereo not given)	x	x	x	x	x	n
CCOC(=O)c1c(C)c(-c2ccccc2)n(CC(=O)NCc2ccccc2)c1C	n	n	x	n	n	n
CCOC(=O)C1(CCc2ccccc2)CCN(Cc2ccc(O)cc2)CC1	u	x	x	x	n	x
